# Tests used:
# Experiment in all cases: DAPPL (digital affinity profiling via proximity ligation, sequencing); 10 mM Tris-HCl pH 7.5, 50 mM NaCl, 1 mM DTT, 4% glycerol, room temperature, 30 min; GST-TFs on glutathione beads, 16-mer random dsDNA library, 0.1% formaldehyde crosslink after washing; high values mean tight binding
# FLI1 = biological target: T1, FLI1 (Homo sapiens, UniProt Q01543 1-452); conditions: protein: recombinant; tags: N-terminal GST; dsDNA, one strand shown
# T1 sequence: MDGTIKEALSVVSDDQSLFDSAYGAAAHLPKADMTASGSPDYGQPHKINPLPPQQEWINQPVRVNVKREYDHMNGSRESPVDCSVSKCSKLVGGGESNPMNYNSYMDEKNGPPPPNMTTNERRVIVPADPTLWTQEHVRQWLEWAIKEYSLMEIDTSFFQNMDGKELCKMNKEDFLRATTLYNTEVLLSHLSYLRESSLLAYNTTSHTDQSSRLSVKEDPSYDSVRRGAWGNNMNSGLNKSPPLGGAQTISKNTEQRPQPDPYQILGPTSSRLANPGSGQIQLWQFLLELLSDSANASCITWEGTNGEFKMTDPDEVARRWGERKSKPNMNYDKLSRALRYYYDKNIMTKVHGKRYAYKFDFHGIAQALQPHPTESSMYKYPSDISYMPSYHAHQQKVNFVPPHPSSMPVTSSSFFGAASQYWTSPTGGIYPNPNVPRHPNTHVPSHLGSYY
# Procedure, shortened: (§1)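 In yeast, human transcription factors were expressed with a GST fusion, then pulled down on glutathione beads and given DNA barcodes. Pooled with a tag-only sample, they were exposed to 200 nmole of a 16-mer random double-stranded DNA library (Tris/NaCl/DTT/glycerol buffer, room temperature, 30 min), washed, crosslinked with 0.1% formaldehyde, proximity-ligated using BsaI/T4 ligase for 1 h at 37 °C, PCR-amplified and read on an Illumina NextSeq500. Each hexamer's frequency of reads for a factor, divided by the matching frequency for the tag-only sample, gives the binding signal.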
# ELK1 = biological target: T2, ELK1 (Homo sapiens, UniProt P19419 1-428); conditions: protein: recombinant; tags: N-terminal GST; dsDNA, one strand shown
# T2 sequence: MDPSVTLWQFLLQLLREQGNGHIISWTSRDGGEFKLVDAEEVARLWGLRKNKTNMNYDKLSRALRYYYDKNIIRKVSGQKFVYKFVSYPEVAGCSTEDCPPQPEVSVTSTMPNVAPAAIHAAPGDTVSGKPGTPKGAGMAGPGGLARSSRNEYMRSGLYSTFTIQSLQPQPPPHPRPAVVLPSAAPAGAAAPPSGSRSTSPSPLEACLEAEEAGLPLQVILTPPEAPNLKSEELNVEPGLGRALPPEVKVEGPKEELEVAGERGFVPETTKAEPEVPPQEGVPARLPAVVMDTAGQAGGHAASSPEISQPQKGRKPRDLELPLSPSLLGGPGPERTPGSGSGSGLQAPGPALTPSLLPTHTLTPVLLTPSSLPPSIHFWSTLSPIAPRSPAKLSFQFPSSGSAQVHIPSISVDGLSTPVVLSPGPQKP
# Procedure, shortened: as §1
# GABPA = biological target: T3, GABPA (Homo sapiens, UniProt Q06546 1-454); conditions: protein: recombinant; tags: N-terminal GST; dsDNA, one strand shown
# T3 sequence: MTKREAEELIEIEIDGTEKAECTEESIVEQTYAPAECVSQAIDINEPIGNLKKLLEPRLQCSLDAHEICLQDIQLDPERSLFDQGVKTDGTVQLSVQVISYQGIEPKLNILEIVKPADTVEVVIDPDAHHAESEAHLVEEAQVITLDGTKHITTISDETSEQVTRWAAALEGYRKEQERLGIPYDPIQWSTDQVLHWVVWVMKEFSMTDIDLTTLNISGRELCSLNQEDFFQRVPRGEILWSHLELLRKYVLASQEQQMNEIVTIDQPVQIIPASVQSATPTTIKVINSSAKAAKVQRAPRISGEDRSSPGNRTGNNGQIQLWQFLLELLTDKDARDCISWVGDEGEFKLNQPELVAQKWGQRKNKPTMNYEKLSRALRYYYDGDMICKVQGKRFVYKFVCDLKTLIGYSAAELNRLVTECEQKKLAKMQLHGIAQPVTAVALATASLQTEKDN
# Procedure, shortened: as §1
# ERG = biological target: T4, ERG (Homo sapiens, UniProt P11308 1-479); conditions: protein: recombinant; tags: N-terminal GST; dsDNA, one strand shown
# T4 sequence: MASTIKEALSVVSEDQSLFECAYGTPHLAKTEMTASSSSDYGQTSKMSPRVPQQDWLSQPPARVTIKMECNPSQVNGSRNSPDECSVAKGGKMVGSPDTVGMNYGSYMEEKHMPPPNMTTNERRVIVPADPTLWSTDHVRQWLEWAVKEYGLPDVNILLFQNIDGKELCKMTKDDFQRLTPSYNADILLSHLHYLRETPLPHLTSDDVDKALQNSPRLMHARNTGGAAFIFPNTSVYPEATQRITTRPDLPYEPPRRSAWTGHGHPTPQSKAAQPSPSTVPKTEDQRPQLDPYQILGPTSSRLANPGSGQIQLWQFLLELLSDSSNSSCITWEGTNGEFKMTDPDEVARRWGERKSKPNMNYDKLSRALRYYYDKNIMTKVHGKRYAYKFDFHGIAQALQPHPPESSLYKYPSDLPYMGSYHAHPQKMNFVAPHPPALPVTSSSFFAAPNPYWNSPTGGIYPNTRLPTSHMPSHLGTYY
# Procedure, shortened: as §1
# ELF1 = ELF1 (Homo sapiens, UniProt P32519 1-619); conditions: protein: recombinant; tags: N-terminal GST; dsDNA, one strand shown
# Chain of ELF1 (P32519 whole entry): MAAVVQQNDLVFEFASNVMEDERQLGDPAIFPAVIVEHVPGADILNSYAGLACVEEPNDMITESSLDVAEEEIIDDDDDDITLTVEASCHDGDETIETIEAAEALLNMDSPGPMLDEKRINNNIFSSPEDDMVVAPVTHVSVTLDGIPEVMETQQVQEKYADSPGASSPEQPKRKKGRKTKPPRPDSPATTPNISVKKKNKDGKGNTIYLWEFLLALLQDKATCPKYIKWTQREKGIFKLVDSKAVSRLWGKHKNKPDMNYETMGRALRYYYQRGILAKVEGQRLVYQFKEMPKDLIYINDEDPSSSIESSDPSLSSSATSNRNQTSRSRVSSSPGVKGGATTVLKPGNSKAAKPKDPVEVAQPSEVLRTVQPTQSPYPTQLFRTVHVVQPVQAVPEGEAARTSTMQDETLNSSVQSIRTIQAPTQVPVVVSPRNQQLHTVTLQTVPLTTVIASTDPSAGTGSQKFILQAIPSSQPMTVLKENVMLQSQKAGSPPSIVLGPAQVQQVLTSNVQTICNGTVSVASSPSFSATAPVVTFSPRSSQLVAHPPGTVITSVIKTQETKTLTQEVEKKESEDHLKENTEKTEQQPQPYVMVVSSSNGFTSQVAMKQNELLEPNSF
# Procedure, shortened: as §1
# EHF = biological target: T5, EHF (Homo sapiens, UniProt Q9NZC4 1-300); conditions: protein: recombinant; tags: N-terminal GST; dsDNA, one strand shown
# T5 sequence: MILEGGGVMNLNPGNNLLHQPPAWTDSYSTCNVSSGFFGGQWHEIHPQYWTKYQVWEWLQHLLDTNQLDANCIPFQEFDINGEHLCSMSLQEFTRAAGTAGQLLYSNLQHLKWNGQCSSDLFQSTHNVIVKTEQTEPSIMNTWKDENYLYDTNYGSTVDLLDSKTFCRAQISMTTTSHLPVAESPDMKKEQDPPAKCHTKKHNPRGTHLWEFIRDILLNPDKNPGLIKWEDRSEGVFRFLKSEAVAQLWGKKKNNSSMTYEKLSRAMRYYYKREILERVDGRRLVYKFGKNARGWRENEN
# Procedure, shortened: as §1
# SPI1 = SPI1 (Homo sapiens, UniProt P17947 1-270); conditions: protein: recombinant; tags: N-terminal GST; dsDNA, one strand shown
# Procedure, shortened: as §1
# SPIB = SPIB (Homo sapiens, UniProt Q01892 1-262); conditions: protein: recombinant; tags: N-terminal GST; dsDNA, one strand shown
# Chain of SPIB (Q01892 whole entry): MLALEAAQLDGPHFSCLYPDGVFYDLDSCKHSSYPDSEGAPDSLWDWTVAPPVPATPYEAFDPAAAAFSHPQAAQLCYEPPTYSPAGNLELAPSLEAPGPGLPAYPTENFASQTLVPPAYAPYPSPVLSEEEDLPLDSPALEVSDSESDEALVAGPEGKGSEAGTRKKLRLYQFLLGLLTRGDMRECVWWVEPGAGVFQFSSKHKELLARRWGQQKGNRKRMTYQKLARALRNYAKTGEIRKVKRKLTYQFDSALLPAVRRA
# Procedure, shortened: as §1
# ELK3 = biological target: T6, ELK3 (Homo sapiens, UniProt P41970 1-407); conditions: protein: recombinant; tags: N-terminal GST; dsDNA, one strand shown
# T6 sequence: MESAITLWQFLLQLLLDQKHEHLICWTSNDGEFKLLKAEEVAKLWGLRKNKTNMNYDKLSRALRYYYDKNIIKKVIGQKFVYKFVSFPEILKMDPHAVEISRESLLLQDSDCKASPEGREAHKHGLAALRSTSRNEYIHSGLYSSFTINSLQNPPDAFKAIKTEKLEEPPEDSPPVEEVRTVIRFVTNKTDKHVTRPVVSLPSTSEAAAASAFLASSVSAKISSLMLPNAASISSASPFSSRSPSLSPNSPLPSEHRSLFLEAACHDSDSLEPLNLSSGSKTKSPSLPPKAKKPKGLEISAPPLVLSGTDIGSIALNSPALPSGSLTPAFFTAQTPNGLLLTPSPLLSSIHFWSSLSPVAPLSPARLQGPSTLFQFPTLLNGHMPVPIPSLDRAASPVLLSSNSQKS
# Procedure, shortened: as §1
# FEV = biological target: T7, FEV (Homo sapiens, UniProt Q99581 1-238); conditions: protein: recombinant; tags: N-terminal GST; dsDNA, one strand shown
# T7 sequence: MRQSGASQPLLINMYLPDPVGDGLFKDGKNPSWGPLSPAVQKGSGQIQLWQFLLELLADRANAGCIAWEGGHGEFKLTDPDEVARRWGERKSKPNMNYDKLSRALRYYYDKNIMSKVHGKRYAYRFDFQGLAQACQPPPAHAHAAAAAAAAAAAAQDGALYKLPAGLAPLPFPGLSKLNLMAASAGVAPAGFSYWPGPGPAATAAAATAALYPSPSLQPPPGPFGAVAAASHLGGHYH
# Procedure, shortened: as §1
# ETV5 = ETV5 (Homo sapiens, UniProt P41161 1-510); conditions: protein: recombinant; tags: N-terminal GST; dsDNA, one strand shown
# Chain of ETV5 (P41161 whole entry): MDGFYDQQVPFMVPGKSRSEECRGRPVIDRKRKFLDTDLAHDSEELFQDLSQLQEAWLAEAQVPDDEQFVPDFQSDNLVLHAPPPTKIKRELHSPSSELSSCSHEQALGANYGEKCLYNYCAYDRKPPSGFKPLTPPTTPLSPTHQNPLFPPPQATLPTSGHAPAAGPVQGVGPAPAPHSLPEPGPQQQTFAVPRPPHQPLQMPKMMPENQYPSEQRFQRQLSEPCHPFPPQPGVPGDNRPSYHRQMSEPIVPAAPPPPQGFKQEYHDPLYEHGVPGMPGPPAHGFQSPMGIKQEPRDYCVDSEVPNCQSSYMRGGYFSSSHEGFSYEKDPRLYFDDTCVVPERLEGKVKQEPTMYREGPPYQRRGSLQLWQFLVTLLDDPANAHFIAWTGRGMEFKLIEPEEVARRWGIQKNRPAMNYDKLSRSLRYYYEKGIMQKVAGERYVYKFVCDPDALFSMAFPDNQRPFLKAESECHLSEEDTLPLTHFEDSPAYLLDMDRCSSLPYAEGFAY
# Procedure, shortened: as §1
# HSF1 = HSF1 (Homo sapiens, UniProt Q00613 1-529); conditions: protein: recombinant; tags: N-terminal GST; chain copies: 3; dsDNA, one strand shown
# Chain of HSF1 (Q00613 whole entry): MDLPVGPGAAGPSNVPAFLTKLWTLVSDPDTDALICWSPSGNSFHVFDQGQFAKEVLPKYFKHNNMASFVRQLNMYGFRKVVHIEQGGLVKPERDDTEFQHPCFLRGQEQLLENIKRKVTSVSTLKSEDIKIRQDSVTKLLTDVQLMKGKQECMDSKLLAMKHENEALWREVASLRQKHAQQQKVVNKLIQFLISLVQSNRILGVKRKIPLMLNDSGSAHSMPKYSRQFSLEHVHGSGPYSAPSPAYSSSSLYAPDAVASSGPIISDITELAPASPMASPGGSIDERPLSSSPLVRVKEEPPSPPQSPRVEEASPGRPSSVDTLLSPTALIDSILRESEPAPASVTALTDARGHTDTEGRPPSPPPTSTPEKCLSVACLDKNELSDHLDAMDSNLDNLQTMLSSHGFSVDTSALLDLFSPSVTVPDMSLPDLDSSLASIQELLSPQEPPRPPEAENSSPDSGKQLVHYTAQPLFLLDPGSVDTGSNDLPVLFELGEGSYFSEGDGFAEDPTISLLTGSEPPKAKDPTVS
# Procedure, shortened: as §1
# SPIC = biological target: T8, SPIC (Homo sapiens, UniProt Q8N5J4 1-248); conditions: protein: recombinant; tags: N-terminal GST; dsDNA, one strand shown
# T8 sequence: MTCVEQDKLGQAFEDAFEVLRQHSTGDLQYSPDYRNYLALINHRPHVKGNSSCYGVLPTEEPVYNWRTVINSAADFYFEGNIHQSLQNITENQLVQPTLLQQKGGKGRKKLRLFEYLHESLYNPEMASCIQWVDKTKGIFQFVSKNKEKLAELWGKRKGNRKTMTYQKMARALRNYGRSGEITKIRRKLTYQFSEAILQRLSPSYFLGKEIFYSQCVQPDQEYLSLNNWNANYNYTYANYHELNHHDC
# Procedure, shortened: as §1
# ELF4 = ELF4 (Homo sapiens, UniProt Q99607 1-663); conditions: protein: recombinant; tags: N-terminal GST; dsDNA, one strand shown
# Chain of ELF4 (Q99607 whole entry): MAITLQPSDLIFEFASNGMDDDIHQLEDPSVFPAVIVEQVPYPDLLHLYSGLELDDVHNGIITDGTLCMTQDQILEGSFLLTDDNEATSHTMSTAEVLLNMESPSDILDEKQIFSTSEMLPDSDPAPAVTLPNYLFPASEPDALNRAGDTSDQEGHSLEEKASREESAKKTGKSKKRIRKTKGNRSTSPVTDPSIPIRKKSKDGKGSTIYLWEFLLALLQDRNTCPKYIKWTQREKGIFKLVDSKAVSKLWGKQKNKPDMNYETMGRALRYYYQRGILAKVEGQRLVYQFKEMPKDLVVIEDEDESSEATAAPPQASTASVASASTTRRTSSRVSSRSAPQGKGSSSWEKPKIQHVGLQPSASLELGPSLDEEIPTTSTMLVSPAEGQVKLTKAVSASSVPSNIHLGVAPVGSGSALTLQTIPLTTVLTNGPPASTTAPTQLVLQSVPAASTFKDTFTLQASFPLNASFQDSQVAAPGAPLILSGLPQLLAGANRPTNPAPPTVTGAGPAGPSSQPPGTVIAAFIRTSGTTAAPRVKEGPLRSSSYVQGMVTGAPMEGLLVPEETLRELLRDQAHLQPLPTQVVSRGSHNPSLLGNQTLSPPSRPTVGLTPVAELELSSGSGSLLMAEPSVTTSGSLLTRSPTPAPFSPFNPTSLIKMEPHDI
# Procedure, shortened: as §1
# ELK4 = biological target: T9, ELK4 (Homo sapiens, UniProt P28324-2 1-405); conditions: protein: recombinant; tags: N-terminal GST; dsDNA, one strand shown
# T9 sequence: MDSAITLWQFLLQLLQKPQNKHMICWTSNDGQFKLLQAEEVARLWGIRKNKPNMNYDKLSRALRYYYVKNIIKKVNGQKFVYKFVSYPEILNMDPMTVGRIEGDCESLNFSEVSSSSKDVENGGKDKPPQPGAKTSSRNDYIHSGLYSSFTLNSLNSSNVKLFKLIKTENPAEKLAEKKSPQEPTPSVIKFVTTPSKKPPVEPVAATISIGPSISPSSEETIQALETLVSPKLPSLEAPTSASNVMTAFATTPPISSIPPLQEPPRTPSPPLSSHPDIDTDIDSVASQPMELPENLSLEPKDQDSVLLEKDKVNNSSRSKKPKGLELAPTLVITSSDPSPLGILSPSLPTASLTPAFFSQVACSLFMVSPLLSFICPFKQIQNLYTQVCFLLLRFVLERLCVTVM
# Procedure, shortened: as §1
# ETV2 = biological target: T10, ETV2 (Homo sapiens, UniProt O00321 1-342); conditions: protein: recombinant; tags: N-terminal GST; dsDNA, one strand shown
# T10 sequence: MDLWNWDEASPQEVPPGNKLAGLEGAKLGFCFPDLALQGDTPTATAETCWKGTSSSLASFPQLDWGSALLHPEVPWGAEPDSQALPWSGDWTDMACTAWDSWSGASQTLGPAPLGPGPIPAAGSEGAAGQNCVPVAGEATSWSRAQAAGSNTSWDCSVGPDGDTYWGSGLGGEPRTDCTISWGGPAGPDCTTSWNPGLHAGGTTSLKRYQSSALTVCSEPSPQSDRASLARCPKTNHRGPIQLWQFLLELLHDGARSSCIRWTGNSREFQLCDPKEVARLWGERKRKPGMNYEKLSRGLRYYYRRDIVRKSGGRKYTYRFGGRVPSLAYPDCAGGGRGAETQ
# Procedure, shortened: as §1
# ELF3 = biological target: T11, ELF3 (Homo sapiens, UniProt P78545 1-371); conditions: protein: recombinant; tags: N-terminal GST; dsDNA, one strand shown
# T11 sequence: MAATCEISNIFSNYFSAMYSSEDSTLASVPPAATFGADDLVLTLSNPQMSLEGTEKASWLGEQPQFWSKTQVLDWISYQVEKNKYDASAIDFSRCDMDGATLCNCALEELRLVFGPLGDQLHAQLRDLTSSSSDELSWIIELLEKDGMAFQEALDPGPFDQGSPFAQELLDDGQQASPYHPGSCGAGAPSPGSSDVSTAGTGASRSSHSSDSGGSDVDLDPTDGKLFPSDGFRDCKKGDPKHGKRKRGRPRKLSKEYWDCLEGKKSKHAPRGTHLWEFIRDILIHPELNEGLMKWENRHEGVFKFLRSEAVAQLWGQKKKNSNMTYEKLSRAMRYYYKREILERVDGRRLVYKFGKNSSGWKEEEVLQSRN
# Procedure, shortened: as §1
# ETV1 = ETV1 (Homo sapiens, UniProt P50549 1-477); conditions: protein: recombinant; tags: N-terminal GST; dsDNA, one strand shown
# Chain of ETV1 (P50549 whole entry): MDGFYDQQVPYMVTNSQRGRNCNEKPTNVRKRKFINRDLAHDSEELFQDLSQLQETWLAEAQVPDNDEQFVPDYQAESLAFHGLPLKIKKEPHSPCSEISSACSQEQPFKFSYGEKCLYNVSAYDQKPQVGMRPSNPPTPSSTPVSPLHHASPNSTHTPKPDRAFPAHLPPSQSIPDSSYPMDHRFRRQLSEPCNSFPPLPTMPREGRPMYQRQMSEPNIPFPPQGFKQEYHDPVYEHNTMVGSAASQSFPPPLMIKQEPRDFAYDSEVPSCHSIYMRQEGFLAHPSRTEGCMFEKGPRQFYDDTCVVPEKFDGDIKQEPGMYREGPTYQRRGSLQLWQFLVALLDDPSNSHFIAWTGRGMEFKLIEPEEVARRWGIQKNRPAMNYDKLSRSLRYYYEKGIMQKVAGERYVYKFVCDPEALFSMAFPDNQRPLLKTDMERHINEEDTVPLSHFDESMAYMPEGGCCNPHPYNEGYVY
# Procedure, shortened: as §1
sequence,measurement,setting,value
AGGAAA,binding signal,FLI1,"1.32 fold enrichment (6-mer frequency, TF over GST control)"
same,binding signal,ELK1,"1.28 fold enrichment (6-mer frequency, TF over GST control)"
same,binding signal,GABPA,"1.31 fold enrichment (6-mer frequency, TF over GST control)"
same,binding signal,ERG,"1.62 fold enrichment (6-mer frequency, TF over GST control)"
same,binding signal,ELF1,"1.27 fold enrichment (6-mer frequency, TF over GST control)"
same,binding signal,EHF,"1.63 fold enrichment (6-mer frequency, TF over GST control)"
same,binding signal,SPI1,"1.43 fold enrichment (6-mer frequency, TF over GST control)"
same,binding signal,SPIB,"1.49 fold enrichment (6-mer frequency, TF over GST control)"
same,binding signal,ELK3,"1.34 fold enrichment (6-mer frequency, TF over GST control)"
same,binding signal,FEV,"1.5 fold enrichment (6-mer frequency, TF over GST control)"
same,binding signal,ETV5,"1.52 fold enrichment (6-mer frequency, TF over GST control)"
same,binding signal,HSF1,"1.15 fold enrichment (6-mer frequency, TF over GST control)"
same,binding signal,SPIC,"1.42 fold enrichment (6-mer frequency, TF over GST control)"
same,binding signal,ELF4,"1.35 fold enrichment (6-mer frequency, TF over GST control)"
same,binding signal,ELK4,"1.2 fold enrichment (6-mer frequency, TF over GST control)"
same,binding signal,ETV2,"1.41 fold enrichment (6-mer frequency, TF over GST control)"
same,binding signal,ELF3,"1.72 fold enrichment (6-mer frequency, TF over GST control)"
same,binding signal,ETV1,"1.46 fold enrichment (6-mer frequency, TF over GST control)"

# From publication PMC7862700, “An all-to-all approach to the identification of sequence-specific readers for epigenetic DNA modifications on cytosine”
